CYP2C19 activ: human CYP2C19 activators, primary screen, biochemical, luminescence. Cytochrome P450 2C19 (Homo sapiens), P33261. recombinant CYP2C19, luciferin-H EGE luminescence; active compounds read high; 0 = fully inhibited enzyme, 1 = untreated enzyme. activation factor at 5 µM. 96,000 tested, under 10 active;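 active = activation factor of at least 2 at 5 µM in the primary screen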;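 also: 0 = wells with 2.5 mM tranylcypromine and 1 = vehicle-only wells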
CYP2C9 act: human CYP2C9 activators, primary screen, biochemical, luminescence; Cytochrome P450 2C9 (Homo sapiens), P11712; recombinant CYP2C9, luciferin-H conversion; active compounds read high; factor 1 = untreated enzyme, 0 = blocked; activation factor at 5 µM; hit rate 1.4% among 96,000;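 active = activation factor of 2 or more for CYP2C9 at a 5 µM dose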;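 also: 0 = sulfaphenazole-blocked wells and 1 = vehicle-only wells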
CYP2C19 inh: blockers of cytochrome P450 2C19 activity – biochemical, luminescence, ADME assay, primary screen; AID 778, 2007; inhibition, % at 5 µM; P33261; CYP2C19 Supersomes, luciferin-H EGE luminescence, 30 min; hit rate 21% among 96,000;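 active = CYP2C19 inhibition above a set limit at 5 µM in the primary screen, cut at about 50% in these data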;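 also: plate controls were negative control wells for no effect and 2.5 mM tranylcypromine positive control for full effect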
CYP2C9 inh: blockers of cytochrome P450 2C9 activity – biochemical, luminescence, ADME assay, primary screen; P11712; CYP2C9 Supersomes, luciferin-H conversion; inhibition, % at 5 µM; hit rate 20% among 96,000; AID 777, 2007;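 active = blocking of liver enzyme CYP2C9 beyond about 50% at 5 µM, limit read from the data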
DAT uptake mod: changed hDAT dopamine uptake under cocaine IC80, either direction, primary screen, cocaine antagonist project, cell-based, LLC-PK1 hDAT, [14C]-dopamine uptake, MLSMR; LLC-PK1 hDAT cells, [14C]-dopamine uptake with cocaine IC80; actives deviate in either direction; hit rate 1.3% among 110,000; Sodium-dependent dopamine transporter (Homo sapiens), Q01959; B-score at 10 µM; AID 449768, 2010;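 active = Z score or B-score, a plate-position-corrected score, falls beyond the plate's 99.7% confidence bounds, in either direction; inactive = both scores lie inside the 99.7% bounds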;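 also: scored against the spread of the other compound wells on the same plate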
D1 mod: D1 CRE-luciferase signal change, two-sided – cell-based, HEK293 D1, dopamine EC30, D1 allosteric modulator project, primary screen. D(1A) dopamine receptor (Homo sapiens), P21728. dopamine EC30 potentiation; actives deviate in either direction. B-score at 10 µM. hit rate 5.9% among 58,000. AID 641, 2007;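 active = luminescence count or its row- and column-corrected plate score outside the 99.7% band of the plate's sample wells, on either side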
Target sequence (P21728 whole entry, looked up): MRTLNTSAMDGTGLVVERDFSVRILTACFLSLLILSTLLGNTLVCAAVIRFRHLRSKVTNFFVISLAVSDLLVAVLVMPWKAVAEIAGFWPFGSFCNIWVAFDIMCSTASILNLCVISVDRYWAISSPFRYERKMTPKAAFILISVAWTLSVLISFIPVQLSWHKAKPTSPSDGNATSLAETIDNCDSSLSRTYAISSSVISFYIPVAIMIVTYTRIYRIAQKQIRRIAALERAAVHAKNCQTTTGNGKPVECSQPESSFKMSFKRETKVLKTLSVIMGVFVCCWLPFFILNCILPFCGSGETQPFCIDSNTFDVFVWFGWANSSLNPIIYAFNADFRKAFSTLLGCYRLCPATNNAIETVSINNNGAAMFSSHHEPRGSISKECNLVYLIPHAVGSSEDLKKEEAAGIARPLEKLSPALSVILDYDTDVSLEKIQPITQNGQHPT
An asterisk follows results filed as active; · = not tested or not shown. Hits are enriched below; roughly 28% of the tested compounds scored in any of these assays.

SMILES	CYP2C19 activ	CYP2C9 act	CYP2C19 inh	CYP2C9 inh	DAT uptake mod	D1 mod
Cc1cccc2cc(CN(CCN3CCOCC3)C(=O)NCc3ccccc3)c(=O)[nH]c12	0.7	0.8	28	17	1.9	-0.38
O=C(CSCc1cccc(CSCC(=O)Nc2ccccc2)n1)Nc1ccccc1	0.5	0.4	53*	65*	2	·
COCCN1C(=O)C(CC(=O)Nc2ccccc2)SC1=Nc1ccc(OC)cc1 (configuration not stated)	0.4	0.2	56*	81*	1.2	·
O=C(OCC#CCSc1nc2ccccc2o1)c1ccco1	0.3	0.4	74*	57*	-0.079	-0.35
CC(C)CCOCC(=O)Nc1cccc(C(=O)O)c1	0.9	1	13	2	-0.19	-1.4
COC(=O)[C@H](CCSC)NS(=O)(=O)c1ccccc1Br	·	·	·	·	-1	·
O=C(Nc1nnc(C2CC2)s1)C1Cc2ccccc2CN1S(=O)(=O)c1cccs1 (configuration not stated)	0	0.3	100*	67*	1.4	·
Clc1ncc(CN2CCN(Cc3ccccc3)CC2)s1	0.3	0.9	74*	8	-0.79	·
O=C(NC(=S)Nc1ccc(N2CCOCC2)c(Cl)c1)C(c1ccccc1)c1ccccc1	0.9	0.2	10	76*	0.11	·
CCCCc1nnc(SCCSc2nnc(CCCC)n2N)n1N	1	0.9	-4	12	0.19	-0.2
COc1ccc(N/C=C(\C#N)c2nc3ccccc3n2C)c(OC)c1	0.6	1.3	37	-29	-1.1	·
O=[N+]([O-])c1cnccc1Nc1cccc(F)c1	·	·	·	·	-0.18	·
Cc1cc2c3c(ccc(C)c3n1)N=CN2c1ccccc1	0.6	0.4	39	56*	1.2	·
CC(=O)Nc1ccc(Nc2ncnc3c2cnn3-c2ccc(C)cc2C)cc1	0.5	0.5	54*	52*	0.97	·
COc1ccccc1OCCSc1nnnn1-c1ccc(C)cc1	0	0.8	99*	23	-0.46	·
N#Cc1cc(C(=O)c2cc(Br)ccc2O)cn(C2CCCCC2)c1=O	1.1	1.1	-13	-13	-0.58	·
COC(=O)c1nnn(-c2nonc2N)c1CSc1ccccn1	0.2	0.8	80*	23	-1	-0.34
Cc1ccc(C(=O)CC(C(=O)O)n2cccn2)cc1 (configuration not stated)	0.9	1	13	5	-0.2	0.37
CN(c1ccccc1)S(=O)(=O)c1cc(C(=O)N2CCN(c3ccccn3)CC2)ccc1Cl	0.3	0	73*	99*	-0.041	-3.3*
Clc1ccc(-n2c(SC/C=C/c3ccccc3)nnc2-c2cccnc2)cc1	0.4	0.7	56*	34	1.9	·
CSc1ccc(S(=O)(=O)NCc2ccccc2)cc1	0.3	1.1	67*	-13	-0.47	·
CCC(=O)NS(=O)(=O)c1ccc(-c2c(-c3ccccc3)noc2C)cc1	·	·	·	·	-0.11	·
COc1ccc(N(CC(=O)Nc2cccc(C(F)(F)F)c2)S(C)(=O)=O)cc1	·	·	·	·	0.26	·
CCOC(=O)N1CCN(C(=O)CCCn2c(=S)[nH]c3ccc(Br)cc3c2=O)CC1	0.3	0.3	73*	69*	2.6	·
CCc1cccc(NC(=O)CN(c2ccc(OC)cc2)S(=O)(=O)c2c(C)n[nH]c2C)c1	0.1	0.2	88*	78*	0.33	·
O=C(c1ccccc1)N1CCN(C(=O)N2CCOCC2)CC1	0.7	1.1	34	-7	-0.84	0.66
COc1ccc(-c2nc3ccccc3c(=O)o2)cc1OC	1.1	0.9	-12	14	0.67	·
